# Results reported in the supplement of paper PMC12282887.
# ± gives the standard deviation of the averaged measurements.
# Columns and labels:
# Experiment in all cases: promoter activity interaction Z-score (Lux/OD deviation from empty-vector control); higher = stronger promoter induction by the compound
# [1] = test system: E. coli BW25113 acrABp lux reporter
# How it was run: (§1)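 E. coli BW25113, as wild type or one of three single-gene deletion strains, carried low-copy luxCDABE promoter reporters and grew in 40 µl LB Lennox in 384-well plates at 37°C, with OD600 and luminescence read every 30 min for 12 h. Each compound was run at four 1:2 dilutions in biological duplicates, integration spanned 0–8 h for wild type and 1–9 h for deletion strains, and wells under 10% of the median growth value were dropped. The score is the Z-transformed residual of growth-normalised luminescence fitted against a control.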
# [2] = test system: E. coli BW25113 marRABp lux reporter
# How it was run: as §1
# [3] = test system: E. coli BW25113 micFp lux reporter
# How it was run: as §1
# [4] = test system: E. coli BW25113 ompFp lux reporter
# How it was run: as §1
# [5] = test system: E. coli BW25113 robp lux reporter
# How it was run: as §1
# [6] = test system: E. coli BW25113 soxSp lux reporter
# How it was run: as §1
# [7] = test system: E. coli BW25113 tolCp lux reporter
# How it was run: as §1
# [8] = 24.5 µg/ml, genetic background: wild type
# [9] = 24.5 µg/ml, genetic background: ΔmarA
# [10] = 24.5 µg/ml, genetic background: Δrob
# [11] = 24.5 µg/ml, genetic background: ΔsoxS
# [12] = 49.1 µg/ml, genetic background: wild type
# [13] = 49.1 µg/ml, genetic background: ΔmarA
# [14] = 49.1 µg/ml, genetic background: Δrob
# [15] = 49.1 µg/ml, genetic background: ΔsoxS
# [16] = 98.1 µg/ml, genetic background: wild type
# [17] = 98.1 µg/ml, genetic background: ΔmarA
# [18] = 98.1 µg/ml, genetic background: Δrob
# [19] = 98.1 µg/ml, genetic background: ΔsoxS
# [20] = 196.3 µg/ml, genetic background: wild type
# [21] = 196.3 µg/ml, genetic background: ΔmarA
# [22] = 196.3 µg/ml, genetic background: Δrob
# [23] = 196.3 µg/ml, genetic background: ΔsoxS
compound,measurement,setting,value
C[C@H](CCC(=O)O)[C@H]1CC[C@H]2[C@@H]3CC[C@@H]4C[C@H](O)CC[C@]4(C)[C@H]3C[C@H](O)[C@]12C [Deoxycholic acid],promoter activity interaction Z-score,[1]; [8],-0.00545 ± 0.031
same,promoter activity interaction Z-score,[1]; [9],1.57 ± 0.29
same,promoter activity interaction Z-score,[1]; [10],-0.132 ± 0.14
same,promoter activity interaction Z-score,[1]; [11],-0.386 ± 0.27
same,promoter activity interaction Z-score,[1]; [12],-0.226 ± 0.0089
same,promoter activity interaction Z-score,[1]; [13],0.503 ± 0.52
same,promoter activity interaction Z-score,[1]; [14],-0.0467 ± 0.16
same,promoter activity interaction Z-score,[1]; [15],-0.057 ± 0.47
same,promoter activity interaction Z-score,[1]; [16],0.106 ± 0.28
same,promoter activity interaction Z-score,[1]; [17],1.38 ± 1.5
same,promoter activity interaction Z-score,[1]; [18],-0.154 ± 0.21
same,promoter activity interaction Z-score,[1]; [19],0.252 ± 0.27
same,promoter activity interaction Z-score,[1]; [20],-0.41 ± 0.14
same,promoter activity interaction Z-score,[1]; [21],0.181 ± 0.34
same,promoter activity interaction Z-score,[1]; [22],-0.162 ± 0.13
same,promoter activity interaction Z-score,[1]; [23],-0.502 ± 0.59
same,promoter activity interaction Z-score,[2]; [8],-0.31 ± 0.18
same,promoter activity interaction Z-score,[2]; [9],-0.0533 ± 0.055
same,promoter activity interaction Z-score,[2]; [10],-0.148 ± 0.14
same,promoter activity interaction Z-score,[2]; [11],-0.343 ± 0.17
same,promoter activity interaction Z-score,[2]; [12],-0.0619 ± 0.22
same,promoter activity interaction Z-score,[2]; [13],-0.261 ± 0.22
same,promoter activity interaction Z-score,[2]; [14],-0.128 ± 0.13
same,promoter activity interaction Z-score,[2]; [15],-0.203 ± 0.24
same,promoter activity interaction Z-score,[2]; [16],-0.0956 ± 0.065
same,promoter activity interaction Z-score,[2]; [17],-0.111 ± 0.12
same,promoter activity interaction Z-score,[2]; [18],-0.283 ± 0.077
same,promoter activity interaction Z-score,[2]; [19],-0.336 ± 0.16
same,promoter activity interaction Z-score,[2]; [20],-0.225 ± 0.38
same,promoter activity interaction Z-score,[2]; [21],-0.118 ± 0.15
same,promoter activity interaction Z-score,[2]; [22],-0.197 ± 0.065
same,promoter activity interaction Z-score,[2]; [23],-0.366 ± 0.062
same,promoter activity interaction Z-score,[3]; [8],-0.343 ± 0.23
same,promoter activity interaction Z-score,[3]; [9],0.0199 ± 0.11
same,promoter activity interaction Z-score,[3]; [10],0.0283 ± 0.0044
same,promoter activity interaction Z-score,[3]; [11],-0.264 ± 0.083
same,promoter activity interaction Z-score,[3]; [12],-0.355 ± 0.065
same,promoter activity interaction Z-score,[3]; [13],0.175 ± 0.087
same,promoter activity interaction Z-score,[3]; [14],-0.0435 ± 0.061
same,promoter activity interaction Z-score,[3]; [15],-0.146 ± 0.02
same,promoter activity interaction Z-score,[3]; [16],0.114 ± 0.12
same,promoter activity interaction Z-score,[3]; [17],0.0675 ± 0.083
same,promoter activity interaction Z-score,[3]; [18],-0.0555 ± 0.049
same,promoter activity interaction Z-score,[3]; [19],0.221 ± 0.023
same,promoter activity interaction Z-score,[3]; [20],0.0636 ± 0.083
same,promoter activity interaction Z-score,[3]; [21],0.21 ± 0.12
same,promoter activity interaction Z-score,[3]; [22],-0.134 ± 0.011
same,promoter activity interaction Z-score,[3]; [23],-0.044 ± 0.02
same,promoter activity interaction Z-score,[4]; [8],-0.553 ± 0.23
same,promoter activity interaction Z-score,[4]; [9],-1.03 ± 0.14
same,promoter activity interaction Z-score,[4]; [10],-0.889 ± 0.033
same,promoter activity interaction Z-score,[4]; [11],-0.771 ± 0.0099
same,promoter activity interaction Z-score,[4]; [12],-0.241 ± 0.37
same,promoter activity interaction Z-score,[4]; [13],-0.568 ± 0.061
same,promoter activity interaction Z-score,[4]; [14],-0.421 ± 0.46
same,promoter activity interaction Z-score,[4]; [15],-0.619 ± 0.45
same,promoter activity interaction Z-score,[4]; [16],0.192 ± 0.079
same,promoter activity interaction Z-score,[4]; [17],-1.07 ± 0.24
same,promoter activity interaction Z-score,[4]; [18],-0.618 ± 0.14
same,promoter activity interaction Z-score,[4]; [19],-0.316 ± 0.15
same,promoter activity interaction Z-score,[4]; [20],-0.117 ± 0.52
same,promoter activity interaction Z-score,[4]; [21],-0.473 ± 0.02
same,promoter activity interaction Z-score,[4]; [22],-0.582 ± 0.058
same,promoter activity interaction Z-score,[4]; [23],-0.78 ± 0.4
same,promoter activity interaction Z-score,[5]; [8],0.346 ± 0.23
same,promoter activity interaction Z-score,[5]; [9],-0.527 ± 0.51
same,promoter activity interaction Z-score,[5]; [10],0.184 ± 0.84
same,promoter activity interaction Z-score,[5]; [11],-0.0515 ± 0.27
same,promoter activity interaction Z-score,[5]; [12],0.0327 ± 0.23
same,promoter activity interaction Z-score,[5]; [13],0.517 ± 0.54
same,promoter activity interaction Z-score,[5]; [14],0.31 ± 0.44
same,promoter activity interaction Z-score,[5]; [15],0.767 ± 0.39
same,promoter activity interaction Z-score,[5]; [16],0.553 ± 0.54
same,promoter activity interaction Z-score,[5]; [17],0.501 ± 0.48
same,promoter activity interaction Z-score,[5]; [18],0.729 ± 1.3
same,promoter activity interaction Z-score,[5]; [19],-0.0126 ± 0.038
same,promoter activity interaction Z-score,[5]; [20],0.502 ± 0.87
same,promoter activity interaction Z-score,[5]; [21],0.13 ± 0.13
same,promoter activity interaction Z-score,[5]; [22],-0.399 ± 0.066
same,promoter activity interaction Z-score,[5]; [23],0.439 ± 0.14
same,promoter activity interaction Z-score,[6]; [8],0.0465 ± 0.031
same,promoter activity interaction Z-score,[6]; [9],-0.0486 ± 0.044
same,promoter activity interaction Z-score,[6]; [10],0.0418 ± 0.059
same,promoter activity interaction Z-score,[6]; [11],-0.115 ± 0.036
same,promoter activity interaction Z-score,[6]; [12],0.0154 ± 0.03
same,promoter activity interaction Z-score,[6]; [13],-0.092 ± 0.13
same,promoter activity interaction Z-score,[6]; [14],-0.0215 ± 0.03
same,promoter activity interaction Z-score,[6]; [15],-0.228 ± 0.12
same,promoter activity interaction Z-score,[6]; [16],0.124 ± 0.18
same,promoter activity interaction Z-score,[6]; [17],-0.348 ± 0.085
same,promoter activity interaction Z-score,[6]; [18],-0.0505 ± 0.11
same,promoter activity interaction Z-score,[6]; [19],-0.203 ± 0.29
same,promoter activity interaction Z-score,[6]; [20],-0.0569 ± 0.038
same,promoter activity interaction Z-score,[6]; [21],-0.335 ± 0.053
same,promoter activity interaction Z-score,[6]; [22],-0.26 ± 0.051
same,promoter activity interaction Z-score,[6]; [23],-0.515 ± 0.0068
same,promoter activity interaction Z-score,[7]; [8],0.918 ± 0.69
same,promoter activity interaction Z-score,[7]; [9],0.218 ± 0.13
same,promoter activity interaction Z-score,[7]; [10],1.08 ± 1.6
same,promoter activity interaction Z-score,[7]; [11],0.883 ± 0.56
same,promoter activity interaction Z-score,[7]; [12],0.21 ± 0.56
same,promoter activity interaction Z-score,[7]; [13],0.972 ± 1.2
same,promoter activity interaction Z-score,[7]; [14],0.2888 ± 0.00083
same,promoter activity interaction Z-score,[7]; [15],-0.388 ± 0.38
same,promoter activity interaction Z-score,[7]; [16],0.816 ± 0.38
same,promoter activity interaction Z-score,[7]; [17],0.304 ± 0.81
same,promoter activity interaction Z-score,[7]; [18],0.00196 ± 0.37
same,promoter activity interaction Z-score,[7]; [19],1.18 ± 1.1
same,promoter activity interaction Z-score,[7]; [20],-0.28 ± 1.4
same,promoter activity interaction Z-score,[7]; [21],-0.467 ± 0.27
same,promoter activity interaction Z-score,[7]; [22],-0.148 ± 0.072
same,promoter activity interaction Z-score,[7]; [23],-0.718 ± 1.1
